An excerpt weighted towards active compounds, which were near 9.3% of everything screened.
FLuc modulator – qHTS profiling assay for firefly luciferase inhibitor/activator using purifed enzyme and Km concentrations of substrates (counterscreen for miR-21 project); Luciferin 4-monooxygenase (Photinus pyralis), P08659; purified FLuc, Km substrates, luminescence inhibition; Potency, µM (titrated, usually from 57.5 µM), without a hit: at the highest dose activity change, negative = inhibition, most hits filed as inhibitors; 360,000 tested, 6.9% active; AID 588342, 2011;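 also: plate controls were vehicle for no effect and reference inhibitor for full effect; nearly all actives have a fitted effect of over 55% in size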
Target sequence (P08659 whole entry, looked up): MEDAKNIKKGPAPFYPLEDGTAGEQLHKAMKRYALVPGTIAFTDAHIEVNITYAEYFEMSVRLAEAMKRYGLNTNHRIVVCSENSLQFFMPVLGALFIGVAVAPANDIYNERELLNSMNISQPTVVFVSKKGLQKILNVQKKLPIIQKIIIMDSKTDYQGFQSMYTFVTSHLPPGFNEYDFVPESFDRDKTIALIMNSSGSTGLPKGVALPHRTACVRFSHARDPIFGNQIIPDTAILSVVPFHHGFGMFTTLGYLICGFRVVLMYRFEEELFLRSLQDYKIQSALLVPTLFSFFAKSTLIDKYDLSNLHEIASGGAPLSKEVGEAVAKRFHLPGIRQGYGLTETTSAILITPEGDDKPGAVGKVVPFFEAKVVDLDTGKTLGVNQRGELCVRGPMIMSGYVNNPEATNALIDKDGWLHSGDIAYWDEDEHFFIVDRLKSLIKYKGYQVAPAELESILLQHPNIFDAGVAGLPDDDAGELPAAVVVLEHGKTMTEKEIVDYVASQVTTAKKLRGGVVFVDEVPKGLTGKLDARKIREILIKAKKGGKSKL
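Purified P. pyralis luciferase, 10 nM final, with Km-level 10 uM D-luciferin and 10 uM ATP in 50 mM Tris acetate pH 7.5, 10 mM Mg acetate, 0.01% Tween-20, 0.05% BSA; 6-point qHTS titration about 60 µM downward; luminescence read.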
ELG1 DNA repair – qHTS screen for small molecules that inhibit ELG1-dependent DNA repair in human embryonic kidney (HEK293T) cells expressing luciferase-tagged ELG1 | HEK293T ELG1-luciferase reporter, luminescence, 16 h; DNA damage induced by 5-fluorouridine | 330,000 tested, 2.3% active | Potency, µM (highest dose often 46.1 µM), for inactives: top-dose activity change, negative = inhibition, most hits filed as inhibitors | AID 504467, 2011; also: % is scaled to controls: 0 for no effect and ±100 for the full control effect; nearly all actives have a fitted effect of over 55% in size
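Reporter activity after DNA damage by 5-fluorouridine is monitored. Compound-treated cells incubate 16 hr at 37 °C, then ONE-Glo is added for 30 min before luminescence reading.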
Rab9 prom act – qHTS Assay for Rab9 Promoter Activators; Huh7 Rab9 promoter-luciferase reporter, luminescence, 24 h; Potency, µM (series often up to 9.22 µM), inactives show at the highest dose activation, negative = inhibition, actives largely listed as activators; 320,000 tested, 2.8% active; AID 485297, 2010; also: % of control where 0% means no effect; nearly all actives have a fitted effect of over 60% in size
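Huh7 cells stably carrying a Rab9 promoter-luciferase reporter, 1500 cells per well in OP-MEM I with 10% FBS, treated with compound 24 hours at 37C. Luciferase activity read by luminescence after 10 minutes with Amplite reagent.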
NPC1 promoter act – qHTS Assay for NPC1 Promoter Activators; Huh7 NPC1 promoter luciferase reporter, 24 h; Potency, µM (series often up to 9.22 µM), for the others: at the top dose activation, usual class: activators; 320,000 tested, 2.4% active; also: % of control where 0% means no effect; nearly all actives have a fitted effect of over 60% in size
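Stable NPC1-promoter luciferase Huh7 line; cpd (DMSO) 24 h, 37 °C, 5% CO2; Amplite luciferase reagent 10 min RT; luminescence readout. qHTS format.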
SMN2 splice enh – qHTS Assay for Enhancers of SMN2 Splice Variant Expression; HEK293 SMN2-luciferase splicing reporter, luminescence, 30-36 h; Potency, µM (series often up to 46.1 µM), for inactives: at the highest dose activity change, positive = activation, usual class: activators; 210,000 tested, 2.8% active; AID 1458, 2008; also: % of control where 0% means no effect; nearly all actives have a fitted effect of over 55% in size
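qHTS luciferase splicing reporter: luminescence rises when SMN2 exon 7 is included in transfected HEK293 cells. Compound exposure lasted 30-36 h at 37C, with 4.5 mM final sodium butyrate as control, followed by a ONE-Glo read.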
ELG1 genotoxic – qHTS screen for small molecules that induce genotoxicity in human embryonic kidney (HEK293T) cells expressing luciferase-tagged ELG1; HEK293T ELG1-luciferase reporter, luminescence, 16 h; Potency, µM (series often up to 46 µM), without a hit: at the top dose activity change, positive = activation, actives largely listed as activators; AID 504466, 2011; 330,000 tested, 1.3% active; also: % of control where 0% means no effect; nearly all actives have a fitted effect of over 60% in size
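ELG1-luciferase HEK293T cells, 2,000/well; compound pinned in; 16 hr, 37 °C, 5% CO2; ONE-Glo, 30 min RT; luminescence on CCD imager.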
* hit, by the source's call; ? = inconclusive; . = no result shown; [ ] = another dose, or the depositor's remark. Calls follow the shape of the dose curve; as a rule, active = well fitted curve in the direction sought with a large enough effect; inconclusive = small, poorly fitted or top-dose-only effect, or another doubt; inactive = no such curve, though single readings can be large; an effect the other way counts as inactive or inconclusive. Potency is read from the fitted curve at half-maximal effect.

SMILES	FLuc modulator	ELG1 DNA repair	Rab9 prom act	NPC1 promoter act	SMN2 splice enh	ELG1 genotoxic
CC(=O)c1c[nH]c(C(=O)NCC2CCCO2)c1 (configuration not stated)	9.1%	1.2%	2.1%	-0.7%	6.7%	-0.3%
O=C(N/N=C/c1cc(Cl)cc([N+](=O)[O-])c1O)c1ccc2c(c1)OCO2	10.7µM*	?	-4.0%	-15.0%	.	19.4%
O=[N+]([O-])c1cccc(-c2nnc(-c3ccc4c(c3)OCO4)o2)c1	2.69µM*	?	2.24µM*	2.51µM*	11.2µM*	?
O=C(Nc1ccc2nc3ccccc3nc2c1)c1ccccc1	1.69µM*	?	0.562µM*	1.41µM*	3.98µM*	?
CCOC(=O)c1cn(CC)c2ccc(Br)cc2c1=O	2.5%	-10.8%	-5.3%	-1.7%	-14.0%	-3.3%
Cc1ccccc1N1CC(C(=O)Nc2ccc(Br)cc2)CC1=O (configuration not stated)	2.2%	.	.	.	-5.9%	.
O=c1c2ccccc2oc2cc(NCCCN3CCOCC3)ccc12	10.7µM*	?	3.55µM*	3.98µM*	.	?
Cc1csc(NC(=O)c2cc([N+](=O)[O-])cc([N+](=O)[O-])c2)n1	?	-1.5%	-5.2%	-1.1%	-67.5%	0.1%
Cc1cccc(N2CCN(C(=O)CCCn3c(=S)[nH]c4cc5c(cc4c3=O)OCO5)CC2)c1C	0.2%	10.3µM*	-3.7%	-11.0%	-27.6%	-14.6%
O=C(NCCc1ccc(Cl)cc1)Nc1cccc(Cl)c1	?	2.1%	-1.2%	-0.3%	-21.6%	-10.8%
Cc1ccc(S(=O)(=O)CCC(=O)c2ccc(O)cc2O)cc1	-14.6%	0.8%	6.7%	-2.6%	-18.9%	-1.9%
Cc1ccc(-c2csc(N/N=C/c3ccco3)n2)c(C)c1	-13.4%	?	17.9%	14.3%	3.98µM*	18.6%
CC1=CC(C)=Nc2ccccc2N1	16.9µM*	?	-0.7%	-1.3%	-6.3%	16.4µM*
COc1ccc(-c2cc(C(F)(F)F)n3nc(C(=O)Nc4c(C)n(C)n(-c5ccccc5)c4=O)cc3n2)cc1	3.8%	-15.0%	2.1%	-11.8%	-7.8%	6.2%
CC1CCN(c2ccc3nnc(CCC(=O)Nc4cc(F)ccc4F)n3n2)CC1	3.2%	15.0%	1.3%	0.5%	.	0.8%
Cn1nc(C(=O)NCc2ccccc2CN2CCCC2)c2ccccc2c1=O	-0.1%	4.2%	-5.0%	-2.1%	.	0.5%
Cc1c(NC(=S)N/N=C/C=C/c2ccc([N+](=O)[O-])cc2)c(=O)n(-c2ccccc2)n1C	-5.1%	-22.5%	-3.8%	-0.4%	.	-7.7%
O=C(Oc1ccc(Br)cc1)c1cncc(Br)c1	4.78µM*	5.5%	-2.2%	0.2%	-20.0%	2.0%
Cc1ccc(NC(=O)C2CCC(CNc3c(N4CCC(C)CC4)c(=O)c3=O)CC2)cc1F (configuration not stated)	-0.1%	?	-10.4%	-4.5%	.	-2.3%
COc1ccccc1CNC(=O)C1CCCN(S(=O)(=O)c2ccc3c(c2)CCCN3C(C)=O)C1 (configuration not stated)	-1.1%	.	.	.	.	.
N/C(=N\OC(=O)CC1CCCCC1)c1cccc([N+](=O)[O-])c1	6.01µM*	17.0%	-3.5%	-0.7%	-27.0%	2.3%
Cc1ccc(NC(=O)c2ccc3c(c2)OCCO3)cc1C	0.269µM*	?	0.316µM*	0.631µM*	.	?
O=C(N/N=C/c1ccc(OC2CSC2)cc1)c1ccccc1	2.39µM*	?	2.24µM*	3.16µM*	21.2%	?
Fc1cnc(N/N=C/c2ccc(-c3ccc(Br)cc3)o2)nc1N1CCOCC1	?	11.6µM*	-10.1%	-1.2%	.	-25.2%
CCN(CCCNC(=O)c1cc2c(Cl)nc3ccccc3c2s1)Cc1ccccc1	3.1%	.	.	.	-32.0%	.
SMILES	FLuc modulator	ELG1 DNA repair	Rab9 prom act	NPC1 promoter act	SMN2 splice enh	ELG1 genotoxic
CCc1nnc(NC(=O)c2ccc(COc3ccccc3)o2)s1	-13.5%	22.5%	3.3%	2.2%	-2.3%	16.0%
Cc1ccccc1N(C)S(=O)(=O)c1nnc(NC(=O)c2ccccc2F)s1	6.01µM*	-2.3%	0.5%	-3.9%	.	-3.7%
COc1cc(/C=N/NC(=O)C(C)Nc2n[nH]c(=O)[nH]c2=O)ccc1O (configuration not stated)	5.9%	?	0.9%	0.2%	25.1%	-0.9%
Cc1cc(C)c2nc(C)cc(Nc3ccc(C(=O)N(C)C)cc3)c2c1	0.0%	-25.1%	-1.7%	-0.7%	.	0.2%
COc1ccc(-c2cc(C(=O)Nc3ccccc3)on2)cc1	0.536µM*	?	3.0%	0.0%	?	?
O=[N+]([O-])c1cc(/C=N/O)ccc1SCc1ccccc1Cl	?	18.8%	0.1%	-3.1%	-15.5%	1.2%
Cc1ccc(C(=O)NCC(=O)OCC(=O)c2ccc3c(c2)OCCO3)cc1C	21.3µM*	?	7.8%	7.4%	-5.6%	11.6%
CN(Cc1nc(Cc2cccc(F)c2)no1)CC1COCCO1 (configuration not stated)	-1.4%	-3.4%	-0.6%	-4.7%	.	-2.3%
C=CCn1c(C)cc(C(=O)COC(=O)C2CC(=O)N(Cc3ccccc3)C2)c1C (configuration not stated)	23.9µM*	?	-7.4%	2.5%	12.0%	2.8%
CC1(C)OC[C@@H]2O[C@H](n3cnc4c(N)nc(Cl)nc43)[C@@H](OS(C)(=O)=O)[C@@H]2O1	.	.	.	.	0.5%[9.22 µM]	.
Cn1nc(C(=O)Nc2cccc(Cl)c2)cc1C(=O)Nc1cccc(Cl)c1	0.7%	-19.8%	-1.5%	-3.7%	.	4.8%
c1ccc(-c2nnc3n2CCCC3)cc1	1.9%	8.5%	1.3%	1.1%	1.4%	-0.2%
Cc1cc(NC(=O)c2ccc3c(c2)OCO3)ccc1NC(=O)c1ccco1	21.3µM*	?	12.3%	11.5%	17.1%	2.7%
Cc1ccc(-n2cc(CNC(C)Cn3cncn3)c(-c3ccc(F)cc3)n2)cc1 (configuration not stated)	16.9µM*	?	-4.2%	2.3%	-6.8%	-0.2%
COc1c(O)c(O)c2oc(-c3ccccc3)cc(=O)c2c1OC	?	-10.0%	-1.2%	15.6%	.	3.5%
COc1ccc(NC(=O)Nc2cc(-c3cn4cccnc4n3)ccc2OC)cc1	?	.	.	.	7.2%	.
Fc1ccc(-n2nnc(-c3cccnc3)n2)cc1	15.1µM*	?	3.16µM*	?	.	?

Screens: PubChem BioAssay, National Center for Advancing Translational Sciences (NCATS)
